proKLK7 act = proKLK7 zymogen activators, primary screen, biochemical, fluorescence intensity; Kallikrein-7 (Homo sapiens), P49862; activation, % at 7 µM; actives 0.9% (n = 370,000); purified proKLK7, EDANS-DABCYL substrate fluorescence; 100% is mature enzyme control, 0% vehicle; AID 652039, 2013;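 active = activation above the mean of all tested compounds plus 3 SD, computed per campaign excluding outliers beyond control limits, cut at about 13% in these data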
ADAM17 inh = ADAM17 inhibitors, primary screen, biochemical, QFRET | Disintegrin and metalloproteinase domain-containing protein 17 (Homo sapiens), P78536 | recombinant ADAM17, EDANS/DABCYL FRET peptide cleavage | inhibition, % at 6.95 µM | actives 0.83% (n = 370,000);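 active = inhibition above the mean of compounds lying between control limits plus 3 SD, set per campaign, cut at about 8.5% in these data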
PLCb3 inh = human PLC-beta3 inhibitors, primary screen, biochemical, fluorescence | 1-phosphatidylinositol 4,5-bisphosphate phosphodiesterase beta-3 (Homo sapiens), Q01970 | Purified PLC-beta3, fluorogenic substrate | inhibition, % at 12.2 µM | actives 0.18% (n = 370,000); in the data active = inhibition above about 11%
PLC-gamma1 inh = PLC-gamma1 enzyme inhibitors, primary screen, biochemical, fluorescence, purified enzyme | 1-phosphatidylinositol 4,5-bisphosphate phosphodiesterase gamma-1 (Homo sapiens), P19174 | fluorogenic substrate | inhibition, % at 12.2 µM | actives 0.84% (n = 370,000); in the data active = inhibition above about 9.5%
ADAM10 inh = human ADAM10 inhibitors, primary screen, biochemical, QFRET, HTS. Disintegrin and metalloproteinase domain-containing protein 10 (Homo sapiens), O14672. recombinant ADAM10, EDANS/DABCYL FRET peptide cleavage, 3 h. inhibition, % at 7 µM. actives 0.62% (n = 370,000). AID 720582, 2013;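 active = inhibition above a per-campaign cutoff equal to the mean of compounds falling between control-based bounds plus 3 SD, cut at about 20% in these data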
Target sequence (O14672 214-748 limits assumed): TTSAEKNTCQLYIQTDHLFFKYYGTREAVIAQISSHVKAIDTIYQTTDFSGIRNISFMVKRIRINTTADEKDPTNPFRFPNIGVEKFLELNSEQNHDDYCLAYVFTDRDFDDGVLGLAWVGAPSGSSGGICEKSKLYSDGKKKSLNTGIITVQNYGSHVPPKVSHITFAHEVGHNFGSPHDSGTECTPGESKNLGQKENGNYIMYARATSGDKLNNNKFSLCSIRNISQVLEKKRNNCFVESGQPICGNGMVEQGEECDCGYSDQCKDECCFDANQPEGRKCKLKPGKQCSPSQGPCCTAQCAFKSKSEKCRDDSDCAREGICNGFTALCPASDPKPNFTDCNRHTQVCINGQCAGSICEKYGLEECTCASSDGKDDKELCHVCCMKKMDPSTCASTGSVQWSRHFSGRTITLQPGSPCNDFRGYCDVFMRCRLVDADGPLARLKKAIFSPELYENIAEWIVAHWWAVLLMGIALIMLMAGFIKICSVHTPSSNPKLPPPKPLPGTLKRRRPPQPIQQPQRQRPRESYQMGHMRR
sPLA2-III inh = human group III sPLA2 inhibitors, primary screen, biochemical, QFRET, BODIPY PC-A2 liposome substrate | Group 3 secretory phospholipase A2 (Homo sapiens), Q9NZ20 | QFRET BODIPY PC-A2 liposome hydrolysis, fluorescence | inhibition, % at 12.2 µM | actives 0.56% (n = 370,000);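 active = inhibition above mean plus 3 SD of compounds lying within the high and low control bounds, cut at about 19% in these data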
KLK7 act conf = proKLK7 zymogen activators, confirmation, biochemical, fluorescence intensity, triplicate | shares compounds with proKLK7 act | purified proKLK7, EDANS-DABCYL substrate fluorescence; scaled: vehicle 0, mature enzyme 100 | activation, % at 7 µM | actives 68% (n = 3,200);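 active = activation, as change over the incubation, above the mean of all tested compounds plus 3 SD, cut at about 13% in these data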
EDANS interfere = EDANS-DABCYL substrate optical interference, artefact control for kallikrein-7 zymogen activator project, biochemical, fluorescence intensity, high throughput. activation, % at 7 µM. actives 80% (n = 3,200). no enzyme, 4 h; solvent 0%, active enzyme control 100%. shares compounds with proKLK7 act;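 active = activation above the all-compound mean plus 3 SD, ignoring values outside control-based bounds, cut at about 4.8% in these data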;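 also: value is the 4 h activation minus the activation read at time zero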
A number is an active result; 0 = inactive; - = no result given. Only some compounds are listed: those with a hit (about 3.4% of all), similar ones and a draw of the others.

SMILES | proKLK7 act | ADAM17 inh | PLCb3 inh | PLC-gamma1 inh | ADAM10 inh | sPLA2-III inh | KLK7 act conf | EDANS interfere
CCN(CC)S(=O)(=O)c1ccc2c(c1)nc(CCC(=O)Nc1ccc3c(c1)OCO3)n2C | 0 | 0 | 0 | 0 | 0 | 0 | - | -
CC1CCC2(CCC(=O)N2CCCOC(=O)c2ccccc2)CC1 (stereo not given) | 0 | 0 | 0 | 0 | 0 | 0 | - | -
COc1cc2cc(C(=O)N3CCN(Cc4ccc5c(c4)OCO5)CC3)c(=O)oc2cc1OC | 61 | 0 | 0 | 0 | 0 | 0 | 68 | 73
CCOC(=O)CNc1c(-c2ccc(Cl)cc2)nc2cnccn12 | 65 | 0 | 0 | 0 | 0 | 0 | 77 | 80
O=C(CC(SCc1ccco1)c1ccc(O)cc1)c1cccs1 (stereo not given) | 25 | 0 | 0 | 0 | 0 | 0 | 16 | 14
C=CCN1C(=O)[C@@H](CC(=O)N2CCN(C(=O)C3CC3)CC2)[C@]2(C(=O)OCC)CCCCC/C=C/12 | 0 | 0 | 0 | 0 | 0 | 0 | - | -
COc1ccc(OC)c(CN2C(=O)CN(S(C)(=O)=O)CC2(C)c2nnnn2C2CCCC2)c1 (stereo not given) | 0 | 0 | 0 | 0 | 0 | 0 | - | -
C[C@]12c3[nH]c4cc(-c5ccco5)ccc4c3CCN1C(=O)[C@@H](CC(=O)NCCCn1ccnc1)C[C@@H]2C(=O)N1CCCCC1 | 105 | 0 | 0 | 0 | 0 | 0 | 40 | 61
COc1ccc2oc(-c3ccncc3)cc(=O)c2c1 | 21 | 0 | 0 | 0 | 0 | 0 | 37 | 33
CN(Cc1cn(Cc2ccccc2)nn1)S(=O)(=O)c1ccccc1Br | 0 | 0 | 0 | 0 | 0 | 0 | - | -
Cc1ccccc1OCC(=O)N(Cc1cccs1)C1CCS(=O)(=O)C1 (stereo not given) | 0 | 0 | 0 | 0 | 0 | 0 | - | -
CCOCCCNc1nc2nc3ccc(C)cn3c(=O)c2cc1C(=O)NCC1CCCO1 (stereo not given) | 55 | 0 | 0 | 0 | 0 | 0 | 16 | 26
Nc1ccc(-c2nc3cc(N)ccc3s2)cc1 | 51.8 | 0 | 0 | 0 | 0 | 0 | 16.4 | 66.7
CCOC(=O)CNc1c(-c2ccc(F)cc2)nc2cnccn12 | 65 | 0 | 0 | 0 | 0 | 0 | 63 | 65
Cc1ccc(-c2nc3ccccn3c2Nc2ccccc2)o1 | 28 | 0 | 0 | 0 | 0 | 0 | 63 | 68
C=CCN(c1ccccc1OC)S(=O)(=O)c1cccc(C(=O)OCC(=O)N2CCOCC2)c1 | 0 | 0 | 0 | 0 | 0 | 0 | - | -
Cc1c(OCC(=O)OC(C)(C)C)ccc2c3c(c(=O)oc12)CCC3 | 0 | 0 | 0 | 0 | 0 | 0 | - | -
Cc1cccn2c(=O)c3cc(C(=O)NC4CCCC4)c(=N)n(CCCN4CCOCC4)c3nc12 | 35 | 0 | 0 | 0 | 0 | 0 | 0 | 12
CCc1cc(=O)oc2c3c(cc(OCC(=O)Nc4cccnc4)c12)OC(C)(C)CC3 | 0 | 0 | 0 | 0 | 0 | 0 | - | -
CC1CCC2(CCC(=O)N2C[C@@H](O)c2ccccc2)CC1 (stereo not given in full) | - | 0 | 0 | 0 | 0 | 0 | - | -
O=C(CSc1nnc(-c2cnccn2)n1-c1ccccc1)Nc1ccc2cn[nH]c2c1 | 0 | 0 | 0 | 0 | 0 | 0 | - | -
COC(=O)[C@H](CC(C)C)N1Cc2nnn(CC3CCCCC3)c2-c2cc(F)ccc2S1(=O)=O | 0 | 0 | 0 | 0 | 0 | 0 | - | -
COCCCNC(=O)c1cc2cc3cc(OC)ccc3nc2o1 | 23 | 0 | 0 | 0 | 0 | 0 | 23 | 29
O=C(OC12CCCN(C1)/C(=C/c1ccncc1)C2)C1CCCCC1 (stereo not given) | 0 | 0 | 0 | 0 | 0 | 0 | - | -
COc1cccc(-c2cc(C(F)(F)F)c(C#N)c(=O)[nH]2)c1 | 17 | 0 | 0 | 0 | 0 | 0 | 40 | 51
SMILES | proKLK7 act | ADAM17 inh | PLCb3 inh | PLC-gamma1 inh | ADAM10 inh | sPLA2-III inh | KLK7 act conf | EDANS interfere
CCOc1ccccc1-c1cncc(NC)n1 | 25 | 0 | 0 | 0 | 0 | 0 | 18 | 16
COCCN(CCOC)S(=O)(=O)c1ccc(C(=O)Nc2sc3c(c2C(N)=O)CCCCC3)cc1 | 19.4 | 0 | 0 | 0 | 0 | 0 | 0 | 21.2
COc1ccc(CCC(=O)NCc2ccccc2OC)cc1 | 0 | 0 | 0 | 0 | 0 | 0 | - | -
Nn1c(SCC(=O)N2c3ccccc3Sc3ccc(Cl)cc32)nnc1-c1cc(-c2ccc(F)cc2)n[nH]1 | 0 | 0 | 0 | 0 | 0 | 0 | - | -
COc1ccc(OC)c2c1CCC2=O | 13 | 0 | 0 | 0 | 0 | 0 | 19 | 23
O=C1c2ccccc2NC(c2ccc(F)cc2)N1Cc1ccco1 (stereo not given) | 15 | 0 | 0 | 0 | 0 | 0 | 0 | 19
Cc1cnc(-c2nnc(N(C)C(=O)C3CCCO3)s2)cn1 (stereo not given) | 74 | 0 | 0 | 0 | 0 | 0 | 114 | 108
O=C(OC12CCCN(C1)/C(=C/c1ccncc1)C2)c1ccco1 (stereo not given) | 0 | 0 | 0 | 0 | 0 | 0 | - | -
O=c1[nH]c2cc3c(cc2cc1CN(Cc1nnnn1CC1CCCO1)C1CCCCC1)OCO3 (stereo not given) | 51 | 0 | 0 | 0 | 0 | 0 | 0 | 0
O=C(CSc1nnc(NC(=O)c2ccc(F)cc2)s1)NCc1ccco1 | 0 | 0 | 0 | 0 | 0 | 0 | - | -
N#Cc1ccccc1NC(=O)c1ccccc1OCC(=O)Nc1ccc2c(c1)oc1ccccc12 | 0 | 0 | 0 | 0 | 0 | 0 | - | -
Cc1cc(=O)n2c3c(c4c(cc13)c(CN(C)C)cc(=O)n4C)OC2 | 30 | 0 | 0 | 0 | 0 | 0 | 15 | 17
CCn1c(=O)[nH]n(C/C(C)=C\c2c[n+](Cc3ccc4c(c3)OCO4)c(N)[nH]2)c1=O | - | 0 | 0 | 0 | 0 | 0 | - | -
CCOC(=O)[C@@]12CCCC3=C1N(CCC3)C(=O)[C@H]2CC(=O)N1CCC(c2ccccc2)CC1 | 0 | 0 | 0 | 0 | 0 | 0 | - | -
Cc1ccc(-c2csc(NC(=O)Cn3cnc4c3c(=O)n(C)c(=O)n4C)n2)cc1C | 0 | 0 | 0 | 0 | 0 | 0 | - | -
COc1ccccc1NC1=C(C)C(=O)CC1 | 0 | 0 | 0 | 0 | 0 | 0 | - | -
CN(C)CCCNC(=O)C[C@H]1C[C@H](C(=O)N2CCCCC2)[C@@]2(C)c3[nH]c4cc(-c5ccco5)ccc4c3CCN2C1=O | 97 | 0 | 0 | 0 | 0 | 0 | 86 | 109
COc1ccccc1COC(=O)c1cccc(S(=O)(=O)N(C)Cc2ccccc2)c1 | 0 | 0 | 0 | 0 | 0 | 0 | - | -
COc1cc2ccccc2cc1C(=O)Nc1nccs1 | 0 | 0 | 0 | 0 | 0 | 0 | - | -
COc1ccccc1C(=O)N1CCN(C(=O)[C@@H](Cc2ccccc2)NC(=O)[C@H]2O[C@@H](n3ccc(N)nc3=O)[C@H](O)[C@@H]2O)CC1 | 0 | 0 | 0 | 0 | 0 | 0 | - | -
COC(=O)/C=C/c1c(C)nc(NCc2ccccc2)nc1Cl | 29 | 0 | 0 | 0 | 0 | 0 | 50 | 51
COc1ccc(NC(C)=O)cc1NC(C)c1nc2sc(C)c(C)c2c(=O)[nH]1 (stereo not given) | 16 | 0 | 0 | 0 | 0 | 0 | 0 | 9.3
